Source: PubChem BioAssay
Rows were chosen to be rich in hits. Some 8.9% of all compounds tested hit in one or more screens of this group.
IMPase cell inh = cell-permeable inhibitors of inositol monophosphatase (IMPase) | CHO-M1 cells, IP1 accumulation, HTRF TR-FRET ratio | AID 901 | 120,000 tested, under 10 active | P97697 | inhibition (IP1 accumulation), % at 46.1 µM; active = well fitted curve in the direction sought with a large enough effect in the signal ratio, not every such curve was filed as active; inconclusive = small, poorly fitted or top-dose-only effect, or a change in a side signal; inactive = no such curve, though single readings can be large or run the other way; the % refers to the signal ratio;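 note: cells stimulated with carbachol in lithium chloride buffer; higher means more IMPase inhibition seen as more IP1 and lower FRET ratio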
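In this qHTS, compounds (final up to 46 uM) act on CHO-M1 cells that are then activated through the M1 receptor with carbachol, in pH 7.4 buffer containing 50 mM LiCl, for 30 min. IP1 accumulation is quantified by the IP-One immunoassay.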
ALDH1A1 inh = ALDH1A1 (human) enzyme inhibition | P00352 | Purified ALDH1A1, NADH fluorescence, propionaldehyde substrate | Potency, µM (top dose mostly 75.3 µM), actives largely listed as inhibitors | 220,000 compounds, 7.3% hits; active = well fitted inhibition curve with a large enough effect, not every such curve was filed as active; inconclusive = small, poorly fitted or top-dose-only effect, or another doubt; inactive = no such curve, though single readings can be large or run the other way
NPSR antagonist = antagonists of human neuropeptide S receptor cAMP signaling | Potency, µM (series often up to 38.3 µM), actives largely listed as inhibitors | CHO-NPSR cells, cAMP TR-FRET, antagonist mode | AID 1461 | 220,000 compounds, 1% hits; note: nearly all actives have a fitted effect of over 50% in size
Target sequence (Q6W5P4 whole entry, looked up): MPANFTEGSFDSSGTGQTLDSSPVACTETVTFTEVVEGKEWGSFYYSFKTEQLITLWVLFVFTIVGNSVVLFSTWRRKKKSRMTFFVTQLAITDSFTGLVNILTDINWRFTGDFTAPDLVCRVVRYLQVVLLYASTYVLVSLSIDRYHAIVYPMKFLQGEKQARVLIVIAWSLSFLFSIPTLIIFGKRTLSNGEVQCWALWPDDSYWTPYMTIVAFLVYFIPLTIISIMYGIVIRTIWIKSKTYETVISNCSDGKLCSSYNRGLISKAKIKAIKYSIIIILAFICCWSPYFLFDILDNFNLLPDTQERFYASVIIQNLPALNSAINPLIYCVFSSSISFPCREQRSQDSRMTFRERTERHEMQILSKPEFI
IMPase Li cell = cell-permeable IMPase inhibitors with lithium potentiation; CHO-M1 cells, IP1 TR-FRET (IP-One), carbachol + lithium; Potency, µM (series often up to 59.4 µM), hits mostly inhibitors; 210,000 compounds, 0.35% hits;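 note: IP1 builds up when IMPase is blocked and the TR-FRET signal falls; nearly all actives have a fitted effect of over 50% in size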
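CHO cells stably expressing M1 receptor (2000/well) were cultured 16–30 h, then exposed to compounds with a small lithium addition for 30 min at 37C. IP1 was measured by TR-FRET competition; AC50 from Hill fits.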
12-hLO inh = 12-hLO (ALOX12) enzyme inhibition; P18054; purified 12-hLO, xylenol orange hydroperoxide absorbance; Potency, µM (series often up to 57.1 µM), hits mostly inhibitors; 150,000 compounds, 0.12% hits; note: nearly all actives have a fitted effect of over 55% in size
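Xylenol orange chromogenic assay: hydroperoxide from 12hLO oxidises Fe(II), giving red-shifted Fe(III)-XO absorbance. Conditions: 150 nM enzyme, 40 uM arachidonic acid, 25 mM Hepes pH 7.0, 0.01% Triton X-100, 30 min, room temperature.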
HPGD inh = HPGD (human) dehydrogenase inhibition; P15428; Potency, µM, hits mostly inhibitors; purified HPGD, NADH fluorescence kinetic, PGE2 substrate; AID 894; 150,000 compounds, 4.3% hits; active = well fitted inhibition curve with a large enough effect, not every such curve was filed as active; inconclusive = small, poorly fitted or top-dose-only effect, or another doubt; inactive = no such curve, though single readings can be large or run the other way
Target sequence (P15428 whole entry, looked up): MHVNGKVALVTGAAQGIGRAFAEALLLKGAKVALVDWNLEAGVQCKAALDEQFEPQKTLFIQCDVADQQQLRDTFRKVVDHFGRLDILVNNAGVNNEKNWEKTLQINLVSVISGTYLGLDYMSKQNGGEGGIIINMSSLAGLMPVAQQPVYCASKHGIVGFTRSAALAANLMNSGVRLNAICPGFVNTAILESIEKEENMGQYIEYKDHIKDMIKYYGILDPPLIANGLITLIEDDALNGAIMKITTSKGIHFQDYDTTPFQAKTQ
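NADH formation kinetics: reaction with 30 uM PGE2 and 1 mM NAD+ (final), 20 nM enzyme, Tris-HCl pH 8 with Tween 20, after 15 min compound preincubation at room temperature. Fluorescence change, last versus first of five reads.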
A number is an active result; [ ] = another dose, or the depositor's remark. Unless noted, calls come from the whole dose curve; as a rule, active = well fitted curve in the direction sought with a large enough effect; inconclusive = small, poorly fitted or top-dose-only effect, or another doubt; inactive = no such curve, though single readings can be large; an effect the other way counts as inactive or inconclusive.

Screening CCOC(=O)c1c(-c2ccc(F)cc2)csc1NC(=O)C1CCCO1 (stereo not drawn) returned ALDH1A1 inh 11µM, NPSR antagonist inactive and IMPase Li cell inactive.
Screening C=CCNC(=O)/C(=C/c1cn(-c2ccccc2)nc1-c1cccc([N+](=O)[O-])c1)NC(=O)c1ccccc1 returned IMPase cell inh inactive, ALDH1A1 inh 1µM, NPSR antagonist inactive and 12-hLO inh inactive.
Screening COCCn1c(=O)c(CCc2ccccc2)nc2cnc(OCc3ccccc3)nc21 returned ALDH1A1 inh 25µM and IMPase Li cell inactive.
CSc1nc2ccc(NC(=O)C3CCCO3)cc2s1 (stereo not drawn) was read as IMPase cell inh inactive, ALDH1A1 inh inconclusive, NPSR antagonist inactive, IMPase Li cell inactive, 12-hLO inh inactive and HPGD inh 28.2µM.
For CCOc1ccc2nc(NC(=O)CS(=O)(=O)c3ccccc3)sc2c1 the results were IMPase cell inh inactive, ALDH1A1 inh inactive, NPSR antagonist inactive, IMPase Li cell inactive, 12-hLO inh inactive and HPGD inh inactive.
For Cc1c(O)ccc2c(CN3CCN(C/C=C/c4ccccc4)CC3)cc(=O)oc12 the results were NPSR antagonist inactive.
COc1cccc(/C=N/NC(=O)C(=O)NCc2cccnc2)c1OC was read as ALDH1A1 inh 15.8µM, NPSR antagonist inactive and IMPase Li cell inactive.
`COc1cccc(C2CC(=O)N3CN(c4cccc(Cl)c4C)CSC3=C2C#N)c1OC` (stereo not drawn) gave IMPase cell inh inactive, ALDH1A1 inh 3.2µM, NPSR antagonist inactive, IMPase Li cell inactive, 12-hLO inh inconclusive and HPGD inh 7.9µM.
`CCc1cc2c(-c3ccccc3)cc(=O)oc2cc1OC(=O)c1cccs1` gave ALDH1A1 inh inactive, NPSR antagonist inactive, IMPase Li cell inactive, 12-hLO inh inactive and HPGD inh 3.2µM.
`Cc1ccc(N(CC(=O)N/N=C/c2cc(C)n(-c3ccccc3C)c2C)S(C)(=O)=O)cc1` gave IMPase cell inh inactive, ALDH1A1 inh 25.1µM, NPSR antagonist inactive, IMPase Li cell inactive, 12-hLO inh inactive and HPGD inh inactive.
For COc1ccc(OC)c(-n2c(SCC(=O)Nc3cccc(S(N)(=O)=O)c3)nc3ccccc3c2=O)c1 the results were ALDH1A1 inh inactive and NPSR antagonist inactive.
For COc1ccc2cnn(Cc3ccccc3)c(=O)c2c1OC the results were IMPase cell inh inactive, ALDH1A1 inh 3.5µM, NPSR antagonist inactive and 12-hLO inh inactive.
For CCn1c2ccc(C)cc2c2nnc(SCCN3CCOCC3)nc21 the results were ALDH1A1 inh 25µM, NPSR antagonist inactive and IMPase Li cell inactive.
Screening CC1CCCC(NC(=O)Cc2ccc(Br)cc2)C1C (stereo not drawn) returned IMPase cell inh inactive, ALDH1A1 inh inactive, NPSR antagonist inactive, IMPase Li cell inactive, 12-hLO inh inactive and HPGD inh 16µM.
For CC(O)CNC(=O)C1CCN(Cc2ccc(OCc3ccccc3)cc2)CC1 (stereo not drawn) the results were IMPase cell inh inactive, ALDH1A1 inh 20µM, NPSR antagonist inactive, IMPase Li cell inactive, 12-hLO inh inactive and HPGD inh inactive.
Screening O=C(CCN1CCN(CC(=O)Nc2ccccc2F)CC1)Nc1ccccc1F returned IMPase cell inh inactive, ALDH1A1 inh inconclusive, NPSR antagonist inactive, IMPase Li cell inactive, 12-hLO inh inactive and HPGD inh inactive.
Screening CCOC(=O)C1=C(C)N[C@@]2(O)c3ccccc3C(=O)[C@@]12O returned IMPase cell inh inactive, ALDH1A1 inh 32µM, NPSR antagonist inactive, IMPase Li cell inactive, 12-hLO inh inactive and HPGD inh inactive.
`O=C(NC(=S)NNC(=O)[C@H]1C[C@@H]1c1ccccc1)c1ccc(F)cc1` gave ALDH1A1 inh 25.1µM and NPSR antagonist inactive.
`Clc1ccc(-c2nn3c(C4COc5ccccc5O4)nnc3s2)cc1` (stereo not drawn) gave IMPase cell inh inactive, ALDH1A1 inh 7.9µM, NPSR antagonist inactive, IMPase Li cell inactive, 12-hLO inh inactive and HPGD inh 13µM.
Screening COc1ccc2nc(SCC(=O)N3CCCCC3)c(C#N)cc2c1 returned ALDH1A1 inh inconclusive, NPSR antagonist inactive and IMPase Li cell inactive.
For O=C1CC(N2CCN(c3cccc(C(F)(F)F)c3)CC2)C(=O)N1c1ccccc1F (stereo not drawn) the results were IMPase cell inh inactive, ALDH1A1 inh 20µM, NPSR antagonist inactive, IMPase Li cell inactive, 12-hLO inh inactive and HPGD inh inactive.
For CCN(CC(=O)Nc1c(F)cccc1F)C(=O)CCc1ccc(OC)cc1 the results were ALDH1A1 inh 14µM, NPSR antagonist inactive and IMPase Li cell inactive.
COc1ccc(C2NC(=S)NC3=C2N2CCC3CC2)cc1 (stereo not drawn) was read as NPSR antagonist inactive.
`CC1Cc2ccccc2N1C(=O)CSc1nnc2sc3ccccc3n12` (stereo not drawn) gave IMPase cell inh inactive, ALDH1A1 inh 14.1µM, NPSR antagonist inactive, IMPase Li cell inactive, 12-hLO inh inactive and HPGD inh inactive.
Screening Brc1ccc(-c2nnc3sc(CN4CCN(c5ccccc5)CC4)cn23)cc1 returned IMPase cell inh inactive, ALDH1A1 inh inactive, NPSR antagonist inactive, IMPase Li cell inactive, 12-hLO inh inactive and HPGD inh inactive.
Screening COc1ccc(NC(=O)c2nn(C34CC5CC(CC(C5)C3)C4)cc2[N+](=O)[O-])cc1 returned ALDH1A1 inh 0.28µM, NPSR antagonist inactive, IMPase Li cell inactive, 12-hLO inh inactive and HPGD inh inactive.
For CN(C)c1cnn(-c2ccccc2)c(=O)c1Cl the results were ALDH1A1 inh inactive, NPSR antagonist inactive, IMPase Li cell inactive, 12-hLO inh inactive and HPGD inh inactive.
For CCS(=O)(=O)CCSc1nc2ccccc2o1 the results were IMPase cell inh inactive, ALDH1A1 inh inactive, NPSR antagonist inactive, IMPase Li cell inactive, 12-hLO inh inactive and HPGD inh inactive.
Cn1c(=O)c2c(ncn2CC(=O)N/N=C/C(Cl)=C/c2ccccc2)n(C)c1=O was read as IMPase cell inh inactive, ALDH1A1 inh inconclusive, NPSR antagonist inactive, IMPase Li cell inactive, 12-hLO inh inactive and HPGD inh inactive.
CC1=C(C(=O)c2ccccc2)C(c2cccc([N+](=O)[O-])c2)NC(=S)N1 (stereo not drawn) was read as ALDH1A1 inh 1.1µM, NPSR antagonist inactive and IMPase Li cell inactive.
Cc1ccccc1Cc1c(C)nc2c(C(=O)NCc3ccc4c(c3)OCO4)cnn2c1C was read as IMPase cell inh inactive, ALDH1A1 inh inconclusive, NPSR antagonist inconclusive, IMPase Li cell inactive, 12-hLO inh inactive and HPGD inh inconclusive.
`Cc1ccccc1C(=O)NC(=S)NCCC1=CCCCC1` gave ALDH1A1 inh inconclusive, NPSR antagonist inconclusive and IMPase Li cell inactive.
